# Compound activity deposited in PubChem BioAssay by Broad Institute.
# DUX4 txn inh: blocks DUX4-driven transcriptional activation; 293T-iDUX4 ZSCAN4-Gaussia luciferase reporter, 24 h; active compounds read low; 37,000 compounds, 0.8% hits; activity change, negative = inhibition, % (no concentration beside the values);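 active = mean inhibition of at least 10% in the main channel, exceeding the control channel by a set limit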;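 also: 0% = median of neutral control wells and -100% = median of positive control wells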
# * hit, by the source's call; ! = not confirmed by another sample. This excerpt belongs to a sample that is enriched for hits.
SMILES,DUX4 txn inh
COc1cccc(S(=O)(=O)Nc2ccc3c(c2)C(=O)N(C)C[C@H](OC)[C@@H](C)CN(Cc2ccccc2F)[C@H](C)CO3)c1,-4
C/C=C/c1ccc(C2[C@@H]3CN(S(=O)(=O)c4ccccc4F)C[C@H]2N3)cc1 (stereo partly specified),-6
COc1cccc(C(=O)Nc2ccc3c(c2)C(=O)N(C)[C@H]2CC[C@H](CC(=O)NCc4ccccc4F)O[C@H]2CO3)c1,3
C[C@H](CO)N1C[C@H](C)[C@@H](CN(C)S(=O)(=O)c2cccc(C#N)c2)OCc2ccccc2-c2c(n(C)c3ccccc23)C1=O,9
OC[C@@H]1[C@@H](c2ccc(-c3cccc(F)c3)cc2)[C@H]2CN(CCC(F)(F)F)CCCCN12,-35*
O=C(C1CCCC1)N1CC2(C1)[C@H](c1ccccc1)[C@@H](CO)N2Cc1ccccc1F,-45*
CN1CCCCN2[C@H](CO)[C@H](c3ccc(C#CC4(O)CCCC4)cc3)[C@@H]2C1,25
COc1ccc(C#Cc2ccc([C@H]3[C@H]4CN(Cc5ccccc5F)CCCCN4[C@H]3CO)cc2)cc1,-21*
Cc1cccc(S(=O)(=O)N2CCCCN3[C@H](CO)[C@H](c4ccc(-c5ccncc5)cc4)[C@H]3C2)c1,-7
Cc1cccc(-c2ccc([C@H]3[C@@H](CO)N4CCCCN(Cc5ccncc5)C[C@H]34)cc2)c1,-7
Cc1cccc(-c2ccc([C@H]3[C@@H](CO)N4CCCCN(CCC(F)(F)F)C[C@H]34)cc2)c1,-39*
COc1ccc2c3c([nH]c2c1)[C@H](CO)N(C(=O)c1ccc(F)cc1)CC31CN(C(=O)CC2CC2)C1,11
CCCNC(=O)N[C@@H]1CC[C@@H](CC(=O)NC2CCC2)O[C@@H]1CO,6
COc1ccccc1C#Cc1ccc2c(c1)[C@@H]1[C@@H](CCN1C(=O)c1cccc(F)c1)[C@H](CO)N2,-6
COc1ccc2c3c(n(C)c2c1)[C@@H](CO)N(C(=O)Cc1ccccc1)CC31CCN(C)CC1,9
CCC(=O)N1CC2(C1)CN(Cc1ccc(OC)cc1)[C@H](CO)c1[nH]c3cc(OC)ccc3c12,2
O=C(C1CCC1)N1CC[C@@H]2[C@H](CO)Nc3ccc(C4=CCCCC4)cc3[C@@H]21,-7
O=C([C@@H]1[C@@H](CO)[C@@H]2Cn3c(ccc(-c4cccnc4)c3=O)[C@H]1N2CC1CC1)N1CCCCC1,-1
O=C(C[C@@H]1CC[C@@H]2[C@H](COC[C@@H](O)CN2C(=O)Nc2cccc(F)c2)O1)NCc1ccccc1Cl,-7
CO[C@H]1CN(C)C(=O)c2cc(NS(=O)(=O)c3cn(C)cn3)ccc2OC[C@@H](C)N(C)C[C@@H]1C,1
CCCN1[C@@H]2c3ccc(-c4cccnc4)c(=O)n3C[C@H]1[C@H](CO)[C@H]2C(=O)NC1CCCC1,8
C[C@H](CO)N1C[C@H](C)[C@H](CN(C)Cc2ccc(O)cc2)OCc2ccccc2-c2ccccc2C1=O,-3
C[C@@H]1C/C=C\C[C@H](c2ccc3c(c2)OCO3)NC(=O)[C@@H](c2ccccc2)CC(=O)N1,-4
C[C@@H]1COCc2cn(nn2)CC[C@H](Cc2ccccc2)C(=O)N1,-1
COc1ccc2c3c([nH]c2c1)[C@@H](CO)N(C(=O)c1ccccn1)CC31CCN(C(=O)C2CC2)CC1,-1
SMILES,DUX4 txn inh
CS(=O)(=O)N1[C@H](C#N)[C@@H](c2ccc(/C=C/c3ccccc3)cc2)[C@H]1CO,4
C[C@H](CO)N1C[C@H](C)[C@@H](CN(C)Cc2ccc(F)cc2)OCc2ccccc2-c2ccccc2C1=O,16
COc1ccc2c3c(n(C)c2c1)[C@@H](CO)N(S(C)(=O)=O)CC31CCN(C(=O)CN(C)C)CC1,16
C[C@H]1CN([C@@H](C)CO)C(=O)c2c(c3ccccc3n2C)-c2ccccc2CO[C@@H]1CN(C)Cc1ccc(C(F)(F)F)cc1,-49*
C(=C\c1ccc(C2[C@@H]3CN(Cc4ccc5c(c4)OCO5)C[C@H]2N3)cc1)/c1ccccc1 (stereo partly specified),-41*!
CCCNC(=O)[C@H]1[C@H](CO)[C@H]2Cn3c(ccc(-c4ccc(F)cc4)c3=O)[C@H]2N1CC1CC1,-3
C/C=C/c1ccccc1[C@@H]1[C@H](C#N)N(C(=O)c2cccnc2)[C@H]1CO,17
C[C@@H]1CCCCO[C@@H](CN(C)C(=O)NC2CCCCC2)[C@@H](C)CN([C@@H](C)CO)C(=O)c2cc(NC(=O)CCC(F)(F)F)ccc2O1,-2
c1ncc(-c2ccc(C3[C@@H]4CN(Cc5ccc6c(c5)OCO6)C[C@H]3N4)cc2)cn1 (stereo partly specified),-4
